Here are results for 84 molecules from PubChem BioAssay AID588405 (Sanford-Burnham Center for Chemical Genomics, 2011).

The whole screen tested about 360,000 compounds, of which about 6,200 (1.7%) were called active.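 The calls were made as follows: active = inhibition of at least 50% at 20 µM; inactive = the rest.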 For the sample, actives were picked, then their nearest neighbours and some compounds at random.

The test is described as follows: Peg3 promoter-driven luciferase inhibitors, primary screen, cell-based, HeLa, luciferase luminescence (AID 588405). Conditions: HeLa PEG-Prom luciferase reporter, overnight, at 20 µM, stronger effect = higher value.
`COc1c(C)cc(C(=O)C2CCCN(S(=O)(=O)c3c(C)noc3C)C2)cc1C` (centres undefined): the inhibition was 34.8% (inactive). With `COc1ccc(NC(=O)N(C)C[C@@H]2OCc3cn(nn3)CCCC(=O)N([C@H](C)CO)C[C@H]2C)c(OC)c1` the figure was -5.47% (inactive); with `COc1cccc(-c2cc3nc(NCc4ccccc4OC)n(C)c(=O)c3s2)c1`, -50% (inactive); with `Cc1ccc(C(=O)N/C(=C/c2ccc(-c3cccc([N+](=O)[O-])c3)o2)C(=O)NCCCN(C)C)cc1`, 103% (active). With `Nc1ccccc1SC(C[N+](=O)[O-])c1ccccc1` (centres undefined) the figure was 63.5% (active); with `Cc1ccc(-n2c(SCC(=O)N/N=C/C=C/c3ccccc3[N+](=O)[O-])nc3ccccc3c2=O)cc1`, 6.9% (inactive). For `COc1ccc(NC(=O)C(C)SCc2ccccc2)cc1` (centres undefined) the value was -27.6% (inactive). On to `Cc1cccc(NC(=O)CSC(N)=O)c1C`, for which the inhibition was 1.28% (inactive). With `CCCCN(C=O)c1c(CC)nc2c(OCc3ccccc3C(=O)OC)cccn12` the figure was 13.7% (inactive); with `C=C1C2C[C@H](O)C(C)(C)[C@@]2(O)[C@H](O)C[C@]23C[C@@](C)(O)[C@H](CC[C@H]12)[C@H]3O` (some centres undefined), 98.4% (active).

`C/C(CC(=O)Nc1cccc(C(F)(F)F)c1)=N\NC(=O)C(=O)NCC(C)C`: the inhibition is -1.6% (inactive). With `O=C(/C(=C/c1cccc(Cl)c1)c1nc2ccccc2[nH]1)c1ccccc1` the figure was 109% (active); with `Cc1ccc(S(=O)(=O)N(C)C)cc1NC(=O)c1ccc(-n2cncn2)c([N+](=O)[O-])c1`, 6.01% (inactive). For `CCc1nc2ccccc2c(C(=O)NCc2ccc(OC)cc2)c1C` the value was 16.9% (inactive); for `O=C(Nc1cccc2ccccc12)c1onc2c1CCCC2`, -211% (inactive); for `COc1ccc(C(=O)n2nc(-c3ccc(Cl)cc3)nc2N)cc1OC`, 10.6% (inactive). For `CCOC(=O)c1ccc(NC(=O)Cc2cccs2)cc1` the value was -222% (inactive); for `S=C(NN=Cc1ccccn1)Nc1ccccn1`, -79.6% (inactive). `O=C(Nc1cccc(O)c1)c1ccc(C(=O)c2ccccc2)o1`: the inhibition is -268% (inactive).

For `Cc1ccc(Sc2ccc(NC(=O)c3ccc(F)cc3)cc2C#N)cc1`, the inhibition was -1.6% (inactive).

Take `CCN(CC)C(=O)CC(c1ccc2c(c1)OCO2)c1c(OC)cc(OC)c2c(-c3ccccc3)cc(=O)oc12` (centres undefined): the inhibition is 7.97% (inactive). With `c1ccc(C(=NNc2nc3ccccc3s2)c2ccccn2)cc1` the figure was 60.3% (active); with `CC1(C(=O)NCc2cccc3ccccc23)CCN1Cc1ccc(-c2ccccc2)o1` (centres undefined), 21.9% (inactive). For `CCCc1ccc(C(O)c2ncc(-c3cccc(OC)c3)[nH]2)cc1` (centres undefined) the value was -5.53% (inactive); for `C/C(CC1CC(C)(C)OC1=O)=N/Nc1nc(-c2ccccc2)cs1` (centres undefined), -108% (inactive); for `COc1cccc(-c2cccc(NC(=O)C3CCN(C4CCC4)CC3)c2)c1`, 9.5% (inactive). For `O=C1C=C(c2ccc(Cl)cc2)C(=O)N1Nc1ccccc1` the value was 105% (active); for `COc1ccc(Sc2ccc(NC(=O)c3cccc(Cl)c3)cc2C#N)cc1`, 14.8% (inactive); for `CCCCc1cc2c(s1)CCCC/C2=N/O`, 6.83% (inactive). `CC(C)NC(=O)Nc1ccc2c(c1)C(=O)N([C@H](C)CO)C[C@H](C)[C@@H](CN(C)Cc1ccc(C(F)(F)F)cc1)OCCCC[C@@H](C)O2`: the inhibition is 12.5% (inactive). For `CCOc1ccc2nc(N(CCCN(C)C)C(=O)c3ccc(C(=O)c4ccccc4)cc3)sc2c1` the value was 105% (active). On to `COc1ccc(N2C(=O)NC(NS(=O)(=O)c3ccc(Cl)cc3)(C(F)(F)F)C2=O)cc1` (centres undefined), for which the inhibition is 10.8% (inactive). Take `C/C(=N\Nc1nc(Nc2ccccc2)nc(N2CCOCC2)n1)c1cccs1`: the inhibition was 7.28% (inactive). `CCN(CC)CCNC(=O)c1sc2ncn(CC(=O)Nc3ccc(C)c(Cl)c3)c(=O)c2c1C`: the inhibition was 87.1% (active). On to `COc1ccc(C(C)(O)c2nc(-c3cc(F)cc(F)c3)cs2)cc1` (centres undefined), for which the inhibition was 23.2% (inactive). With `OC[C@@H]1CN(Cc2ccc(Cl)cc2)C[C@H](n2cnc3c(NCc4ccncc4)ncnc32)O1` the figure was 8.27% (inactive); with `CCN1CCC2(CC1)N=C(c1ccc(F)cc1)C(=S)N2C(=O)c1ccc(C)cc1`, 90% (active). With `COC(=O)c1cc(C(=O)N(Cc2ccccc2)c2ccccn2)cc([N+](=O)[O-])c1` the figure was 5.92% (inactive); with `COc1ccc(/C=C2\SC(=S)N(CCC(=O)N3CCOCC3)C2=O)cc1OC`, -27.5% (inactive); with `Clc1ccc(-c2cc(C3CCNCC3)[nH]n2)c(Cl)c1`, 58.7% (active). Regarding `O=[N+]([O-])c1ccccc1/C=C/CN1CCC(O)CC1`, the inhibition is 10.2% (inactive). For `Cc1ccc2sc(N(CCN(C)C)C(=O)/C=C/c3cccs3)nc2c1C` the value was 19.8% (inactive). For `O=C(NCc1ccco1)c1cccc(-c2ccc3nncn3c2)c1` the value was 6.82% (inactive); for `COc1cccc(-c2cc3nc(NCCOc4ccccc4Cl)n(C)c(=O)c3s2)c1`, -22% (inactive); for `O=CNc1cc(-c2ccc(C(=O)N3CCOCC3)cc2)cn2c(-c3ccc(F)cc3)cnc12`, 38.7% (inactive). Turning to `O=C(Nc1ccc(Cl)cc1)c1csc([C@H]2C[C@H](O)[C@@H](CO)O2)n1`, the inhibition was -232% (inactive). For `COc1ccc(C(=O)N2CCCCC2c2cc(C(=O)Nc3ccccc3)no2)cc1` (centres undefined) the value was 1.75% (inactive). Turning to `CC1C(C)N(C(=O)CCl)c2ccccc2N1C(=O)CCl` (centres undefined), the inhibition is 99.2% (active). With `O=C(NCC1CCN(Cc2ccccc2Cl)CC1)Nc1cccc(Cl)c1` the figure was 27.8% (inactive); with `O=C(CCS(=O)(=O)c1ccccc1)Nc1nc2c(s1)CCCC2`, -47.1% (inactive); with `CC(=NNC(=S)N1CCCCCC1)c1ccccn1`, -62.9% (inactive). For `C=CCn1c2c(c3ccccc31)CCC2` the value was 2.5% (inactive); for `OCCN1CCN(C(=S)c2ccc(-c3ccccc3)cc2)CC1`, 51.7% (active). As for `CCc1ccc2nc(N(CCCN(C)C)C(=O)c3ccc4c(c3)OCCO4)sc2c1`, the inhibition is 76% (active).

For `CCOc1ccc(Nc2nc(Cl)nc(N3CCN(c4ccc(OC)cc4)CC3)n2)cc1`, the inhibition was 22.4% (inactive). With `O=C(Cc1ccc(NC(=O)C2CCCN(C(=O)CCc3ccccc3)C2)cc1)Nc1ccc(C(=O)N2CCOCC2)cc1` (centres undefined) the figure was -12.9% (inactive); with `Cc1cc(C)cc(Oc2nc3c(C)cccn3c(=O)c2/C=C(\C#N)C(=O)NC2CCS(=O)(=O)C2)c1` (centres undefined), 61.6% (active). Turning to `CCn1c(/C=C/c2ccc([N+](=O)[O-])o2)nc2ccccc2c1=O`, the inhibition was 93.3% (active). Regarding `COc1ccc(-c2cc(NC=O)c3ncc(-c4ccccc4)n3c2)cc1OC`, the inhibition was 49.4% (inactive). With `COc1cc2[nH]c(=S)n(Cc3ccc(F)cc3)c(=O)c2cc1OC` the figure was 13.7% (inactive). With `COc1ccc(C(CCNCc2ccccc2F)c2ccc(F)cc2)cc1` (centres undefined), the inhibition was 17.7% (inactive).

With `CCN(CC)CCC(c1ccc2c(c1)OCO2)c1c(OC)cc(OC)c2c(-c3ccccc3)cc(=O)oc12` (centres undefined), the inhibition is 56.4% (active).

For the molecule `COc1ccc(CNC(=O)C(c2ccc(O)cc2)N(Cc2ccco2)C(=O)c2snc(C(N)=O)c2N)cc1` (centres undefined), the inhibition was 56.7% (active).

On to `Cc1ccc2nc(-c3ccccc3)c(CC3CCCCC3)n2c1`, for which the inhibition was -146% (inactive). Turning to `CC1=C(C(=O)N2CCOCC2)CC(CC(=O)NCCCN(C)C)C(=O)N1Cc1ccc(C(C)(C)C)cc1` (centres undefined), the inhibition was -10.2% (inactive). With `Cc1ccc(Cc2c(-c3ccco3)nc3ccc(Cl)cn23)cc1` the figure was 2.16% (inactive); with `CCOc1ccc(N(CC(=O)NCC2CCCO2)S(=O)(=O)c2ccc(C)cc2)cc1` (centres undefined), 14.4% (inactive); with `CCC(=O)N(Cc1ccccc1)c1ccccn1`, 13.9% (inactive). In the case of `O=C(NC(Nc1nc2ccc([N+](=O)[O-])cc2s1)(C(F)(F)F)C(F)(F)F)c1ccccc1`, the inhibition was 68.7% (active).

`O=C(Nc1cccc(NC(=O)c2ccccc2[N+](=O)[O-])c1)c1ccccc1Cl`: the inhibition was -9.06% (inactive). As to `NC(=O)COC(=O)c1cc(S(=O)(=O)N2CCN(c3ccccc3)CC2)ccc1Cl`, the inhibition is -0.58% (inactive).

Take `CCCNC(=O)N1CCN(C(=O)NCCC)CC1`: the inhibition was 7.21% (inactive).

`O=C1NC(c2ccccc2)=NC1(Nc1ccccn1)C(F)(F)F` (centres undefined): the inhibition was -4.5% (inactive).

For the molecule `CCCOc1ccc(F)cc1-c1cc(C(=O)Nc2ccc(F)c(Cl)c2)[nH]n1`, the inhibition is 25.8% (inactive). As to `COC(=O)Cc1cnc(NC(=O)CSc2nc(C(C)C)cc(=O)[nH]2)s1`, the inhibition was 1.1% (inactive). Take `COC(=O)CCCCC1=CCC2C(=O)C=C(O)C2C1` (centres undefined): the inhibition was 0.22% (inactive). `CC(=O)NN=C(C)c1ccc(NC(=O)C2CC2)cc1`: the inhibition is -1.94% (inactive). Consider `COc1cccc(CN(C)CC(O)COC(c2ccccc2)c2ccccc2C)c1` (centres undefined), for which the inhibition is 4.99% (inactive). For `COc1ccc(CCCNC(=O)C2Cc3c(-c4cccc(C(N)=O)c4)ccnc3O2)cc1` (centres undefined) the value was 14.7% (inactive); for `COc1ccc(-c2nnc(SC(=O)N3c4ccccc4Sc4ccccc43)o2)cc1`, 51.3% (active). As for `CCCC1=Nc2cc(C(=O)NCCN3CCCC3)ccc2Sc2ccccc21`, the inhibition was 16.7% (inactive). Consider `CCN(C(=O)COc1ccc(C(=O)c2ccccc2)cc1)c1ccccc1`, for which the inhibition was 2.39% (inactive). For `O=C(Cc1cccc2ccccc12)NNC(=O)Nc1ccc(Cl)cc1` the value was -102% (inactive); for `NCCCC[C@@H]1NC(=O)[C@H](CCC(=O)O)NC(=O)c2cc([N+](=O)[O-])cc(I)c2NCC[C@@H](C(N)=O)NC1=O`, 4.12% (inactive).
